Measured values as given in PubChem BioAssay AID1347069 (National Center for Advancing Translational Sciences (NCATS), 2019).
Screen size: about 44,000 compounds; fewer than 10 were called active. The call rests on the fitted dose curve; in most records, active means well fitted inhibition curve with a large enough effect; inconclusive means small, poorly fitted or top-dose-only effect; inactive means flat fitted curve, though single readings scatter. Not all results are given here.

Biological target: Tumor susceptibility gene 101 protein (Homo sapiens) (UniProt Q99816)
Assay: qHTS Validation Assay for Inhibitors of HIV-1 Budding by Blocking the Interaction of PTAP/TSG101: Sytravon Library Screen
Details: Fluorescence polarization, FITC-PTAP peptide/Tsg101, 20 min; series mostly up to 115 µM
Description: Stages of the HIV-1 replication cycle, specifically virus assembly and release, provide underexploited targets for the development of novel antiviral inhibitors. The late stages of HIV-1 replication are mediated by the Gag precursor protein, Pr55Gag. Expression of Pr55Gag is both necessary and sufficient for the production of virus-like particles from Gag-expressing cells. The Gag protein hijacks key host proteins involved in endocytic machinery of the host cell to promote endosomal processing and viral budding. The budding process requires a direct interaction between a […] (PTAP) motif in the p6 domain of Gag and the cellular endosomal sorting protein known as Tsg101. In this way, the Gag PTAP motif promotes the host cells to recruit viral particles to the plasma membrane where the new viral particles are released, effectively turning the host cells into viral factories. A fluorescence polarization assay has been developed to quantitatively measure the PTAP-Tsg101 interaction which can be used to screen for inhibitors of this interaction. This assay was run against the NCGC Sytravon Library collection. NIH Molecular Libraries Probe Production Network [MLPCN] NIH Chemical Genomics Center [NCGC] Grant: R03 MH087464-01A1 PI Name: Dr. Eric Freed, NCI
Two uL of the Tsg101 binding domain in buffer (10 mM HEPES pH 7.5; 0.15 M NaCl, 0.01% Tween 20; 3 mM EDTA;0.1 mM TCEP) was dispensed into Greiner black MB 1536-well plates (final concentration 10 uM). Then, 23 nL of compounds or DMSO were delivered to each well using a pin tool. Finally, 2 uL of a FITC-labeled peptide containing the PTAP motif (1) in the same buffer was dispensed (50 nM final concentration) and the binding was allowed to proceed for 20 min. at r.t. Fluorescent polarization was determined using FITC excitation and polarized emission filters on a Perkin Elmer Envision. Assay cut-off (positive/negative criteria): Actives defined by CRC class, <25 µM; Efficacy <60% inhibition. The total fluorescent intensity from S and P channels will be used to flag fluorescent compounds.

Sequence of Tumor susceptibility gene 101 protein (Homo sapiens) (Q99816 whole entry, looked up): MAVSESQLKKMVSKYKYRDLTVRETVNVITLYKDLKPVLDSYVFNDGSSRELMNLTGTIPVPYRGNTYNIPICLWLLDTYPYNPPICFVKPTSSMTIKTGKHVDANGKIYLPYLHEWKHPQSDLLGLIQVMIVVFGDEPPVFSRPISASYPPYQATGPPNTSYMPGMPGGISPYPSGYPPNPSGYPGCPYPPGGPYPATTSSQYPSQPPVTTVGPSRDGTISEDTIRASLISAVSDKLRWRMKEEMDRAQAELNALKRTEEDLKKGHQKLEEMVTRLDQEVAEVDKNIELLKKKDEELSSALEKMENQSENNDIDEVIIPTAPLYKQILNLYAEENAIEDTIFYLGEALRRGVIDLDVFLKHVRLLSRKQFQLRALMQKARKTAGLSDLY

Potency, inactive:
O=C(Cn1ncc2c3ccccc3n(Cc3ccccc3)c2c1=O)NC1CCCCCC1, Cc1ccc(NC(=O)CN2C(=O)CC(C)Sc3ccccc32)c(C)c1 (stereo not given), CC(C)c1ccc(S(=O)(=O)Nc2ccc(O)c(Sc3nc4ccccc4s3)c2)cc1, COc1ccccc1CNc1nc2ccc(Cl)cc2n2cnnc12, Cc1cc(C)c2sc(NC(=O)c3ccc(S(=O)(=O)N4CCCC4)cc3)nc2c1, CCC(C(=O)Nc1cccc(Cl)c1C)n1nc(-c2ccc(C)cc2)ccc1=O (stereo not given), O=C(Nc1ccc(Oc2ccccc2)cc1)C1CCN(S(=O)(=O)c2ccc(Cl)cc2)CC1, CCOC(=O)c1cc2c(=O)n3ccccc3nc2n(CC2CCCO2)c1=NC(=O)c1ccccc1F (stereo not given), CCc1ccc(NC(=O)c2cnc3c(-c4ccccc4)c(C)nn3c2C)cc1, CC(C)Cn1c(=O)c2ccccc2n2c(-c3cccc(Cl)c3)nnc12, COc1cc(NC(=O)CSc2nc3nc(C)c(Cc4ccc(C)cc4)c(C)n3n2)cc(OC)c1OC, COc1ccc(CCNC(=O)c2ccc3c(c2)nc(C)n3-c2ccc(Br)cc2)cc1OC, CCN(CC)S(=O)(=O)c1ccc(C(=O)N=c2sc3cccc(OC)c3n2C)cc1, CCC(=O)N1CCc2cc(Br)cc(S(=O)(=O)Nc3ccc(C)cc3C)c21, Cn1c(=O)sc2cc(NS(=O)(=O)c3ccc(C(C)(C)C)cc3)ccc21, NS(=O)(=O)c1ccc(NC(=O)COc2ccc(S(=O)(=O)NC3CCCCC3)cc2)cc1, Cc1cccc(Cc2c(C)nc3nc(SCc4ccccc4Cl)nn3c2C)c1, CC1=C(C(=O)OCC2CCCCC2)C(c2c(F)cccc2Cl)CC(=O)N1 (stereo not given), CCOc1ccccc1C(=O)Nc1ccc(S(=O)(=O)N2CCCCC2c2cccnc2)cc1 (stereo not given), O=S(=O)(c1ccc(Br)cc1)c1nnn2c1nc(NC1CCCCCC1)c1sccc12, Cc1ccc(-c2nn3c(=O)cc(CN4CCN(S(=O)(=O)c5ccc(Cl)cc5)CC4)nc3s2)cc1, Cc1oc(-c2ccccc2)nc1Cn1c(SCc2cccc(C(F)(F)F)c2)nc2cccnc21, CCc1nn(CCCC(=O)NCc2ccccc2OC)c(=O)c2cc3occc3n12, Cc1oc2ccc(O)c(CN3CCCCC3)c2c1C(=O)Nc1cccc(C(F)(F)F)c1, COc1ccccc1-n1c(-c2ccc(C)cc2)cn2c3c(=O)n(C)c(=O)n(C)c3nc12, COc1ccc(-c2nc3ccc(C(=O)NCc4ccc(C)cc4)cc3nc2-c2ccc(OC)cc2)cc1, COc1ccc(-c2csc(-c3c(N)c(C(=O)c4ccc(OC)c(OC)c4)n4ccccc34)n2)cc1, CC(C)Cn1c(C2CC(=O)N(c3ccccc3Cl)C2)nc2ccccc21 (stereo not given), Cc1cccc(N(C)C(=O)CS(=O)(=O)c2cccc3nsnc23)c1, Cc1cc(C)cc(NC(=O)c2cnc3sc(N4CCCC4)nn3c2=O)c1, COc1ccc(-c2cn3c(C)c(C(=O)Nc4cc(C)cc(C)c4)sc3n2)cc1, Fc1ccc(-c2nn(-c3ccccc3Cl)c3c2cnc2ccccc23)cc1, CCCCn1cc(S(=O)(=O)c2ccc(OCC)cc2)c(=O)c2cc(OC)c(OC)cc21, O=C(Nc1cc(Cl)cc(Cl)c1)c1ccc2c(c1)N(Cc1cccc(Cl)c1)C(=O)c1ccccc1S2=O (stereo not given), CCc1cc2c(-c3ccccc3)cc(=O)oc2c2c1OCN(Cc1ccc(C)cc1)C2, CCN1CCN(CCCNC(=O)c2ccc3c(c2)sc2nc(-c4ccc(OC)cc4)cn23)CC1, Cc1cc2c(cc1C)C(c1cccc(OC(C)C)c1)CC(=O)N2 (stereo not given), CCOC(=O)C1CCCN(C(=O)c2ccc(-n3ccc4ccccc43)s2)C1 (stereo not given), O=C(CSCc1cnn(-c2ccccc2)c1-n1cccc1)NCc1ccc(Cl)cc1, CC(=O)Nc1ccc(NC(=O)c2cc3sccc3n2Cc2ccc(F)cc2)cc1, COc1cccc2c1cc1c(=O)n(CC(=O)N3CCN(c4ccccc4)CC3)nc(C)n12, CC1CCC(N2CC(=O)N(CCC3=CCCCC3)C(c3ccc(F)cc3)C2=O)CC1 (stereo not given), CCOc1ccccc1CNC(=O)c1ccc2c(c1)nc1n2CCC(C)C1 (stereo not given), Cc1cccc(NC(=O)c2cc3c(C)nn(-c4ccccc4)c3s2)c1, Cc1ccccc1-c1nc2scc(CCNC(=O)C(=O)Nc3ccc(F)cc3F)n2n1, CN(Cc1ccccc1)c1ncnc2onc(-c3ccc(F)cc3)c12, COc1ccc(-c2nc(Cn3c(=O)cc(C)c4c(C)nn(-c5ccccc5)c43)c(C)o2)cc1OC, CCOc1ccccc1CNC(=O)c1ccc(-n2c(C)cc3c2CCC(C)C3)cc1 (stereo not given), Cc1cccc(CNS(=O)(=O)c2ccc(-c3cnc(C4CC4)o3)cc2)c1, CCCN(CCC)CCCNC(=O)Cn1cc2c(n1)-c1c(oc(C(=O)N3CCCC3)c1C)CC2, CCCCN(C)CCCNC(=O)CN1N=C(c2ccc(OC)cc2)CCC1=O, Cc1ccc(CCNC(=O)c2ccc3c(c2)N(Cc2cc(C)ccc2C)C(=O)c2ccccc2S3=O)cc1 (stereo not given), O=C(c1ccc2c(c1)N(Cc1ccccc1)C(=O)c1ccccc1S2(=O)=O)N1CCC(Cc2ccccc2)CC1, COc1ccc(Cn2c(=O)n(-c3ccccc3C)c(=O)c3c4c(sc32)CN(C(C)=O)CC4)cc1, O=C(CCS(=O)(=O)c1ccccc1)N(Cc1cccnc1)c1nc2c(F)cccc2s1, COc1cccc(N=C2SC(C(=O)Nc3cccc(Cl)c3)CC(=O)N2C)c1 (stereo not given), CC(C)c1ccc(OCC(=O)N(Cc2ccc(N(C)C)cc2)C2CCS(=O)(=O)C2)cc1 (stereo not given), CNC(=O)c1ccc(-c2nc(CN3CCc4ccccc43)c(C)o2)cc1, CCCCOC(=O)/C(C#N)=C/c1ccc(-c2cccc(C(F)(F)F)c2)o1, Cc1ccc(/C=C(\C#N)C(=O)Nc2cc(C)ccc2C)cc1, Cc1ccc(NC(=O)Cc2ccc(NC(=O)N3CCCCc4ccccc43)cc2)cc1, Cc1cccc(C(C)C)c1NC(=O)C(NS(=O)(=O)c1cccc2nsnc12)c1ccccc1 (stereo not given), Cc1oc(C)c2c(=O)cc(-c3ccc4c(c3)OCO4)cc(OC(=O)c3ccc(Cl)cc3)c12, COc1ccc(-n2c(SCC(=O)Nc3ccc(Cl)c(C)c3)nc3n[nH]c(C)c3c2=N)cc1, Cc1ccccc1CNC(=O)CCc1cn(Cc2ccccc2C)c2ccccc12, Cc1cccc(NC(=O)c2ccc(F)c(S(=O)(=O)N(C)C3CCCCC3)c2)c1, O=C(O)c1ccc(Nc2nc(-c3ccccc3)c3cc(Br)ccc3n2)cc1, COc1ccccc1OCC(=O)Nc1nnc2n1CCS2, O=C(COc1ccc(Cl)cc1)N(Cc1ccco1)Cc1ccco1, COc1ccc2c(CNCCc3ccccc3C)c(C(=O)O)n(Cc3ccccc3C)c2c1, Cc1ccc(C)c(N2CCN(C(c3ccccc3)c3nnc(-c4ccccc4)o3)CC2)c1 (stereo not given), COC(=O)c1ccc(NC(=O)c2cnn(-c3ccc(Cl)cc3)c2C2CCN(C(=O)OC(C)(C)C)CC2)cc1, CCCCn1c(=O)c2oc3ccccc3c2n(CC(=O)Nc2ccccc2OC)c1=O, CCOC(=O)c1c(C)oc2ccc(N(C(=O)c3ccncc3)S(=O)(=O)c3ccc(CC)cc3)cc12, COc1ccc(NC(=O)Cn2cc(C(=O)c3ccncc3)c(=O)c3cc(C)ccc32)cc1Cl, O=C(C1CCC(Cn2c(=O)c3sccc3n(Cc3ccccc3F)c2=O)CC1)N1CCCCC1 (stereo not given), Cc1ccc2oc(=O)c3cnn(CC(=O)N4CCN(c5cccc(Cl)c5)CC4)c3c2c1, COc1cc(Cl)c(C)cc1NC(=O)CCc1nc2cccnc2n1Cc1cccs1, COc1cccc(Cn2c(SCc3ccc(C(=O)N4CCC(C)CC4)cc3)nc3ccncc32)c1, CCCn1c(NCc2ccccc2F)nc2ccccc21
